From PubChem BioAssay
The list is not random: actives were taken first. Their share in the collection is about 8.5%.
FBPA coupling cs = counter-screen for Giardia aldolase inhibitors: coupling enzyme system. AID 2472. hit rate 0.67% among 290,000. activity change, negative = inhibition, % at 58.2 µM, hits read low. coupling enzyme system counterscreen, AmpLite Red fluorescence; in the data active means activity change below about -30%
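Compounds tested against the coupling enzymes alone at 57.5 uM final; readout was AmpLite Red fluorescence (525/598 nm) after 20 min at RT.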
ALDH1A1 block = inhibitors of human aldehyde dehydrogenase 1A1 | P00352 | Purified ALDH1A1, NADH fluorescence, propionaldehyde substrate | Potency, µM (series often up to 75.3 µM), for the others: top-dose activity, negative = inhibition, actives largely listed as inhibitors | hit rate 7.3% among 220,000;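 further: potency means the concentration at half of the fitted maximal effect; plate controls were no enzyme wells and a reference inhibitor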
RGS12 GoLoco inh = inhibitors of human Gai1-RGS12 GoLoco interaction (red fluorophore); P63096; Gai1:RGS12 GoLoco peptide FP, rhodamine, 10 min; Potency, µM (top dose mostly 61.6 µM), without a hit: top-dose activity, negative = inhibition, most hits filed as inhibitors; AID 880; hit rate 0.44% among 230,000; active means well fitted inhibition curve with a large enough effect, not every such curve was filed as active; inactive means no such curve, though single readings can be large or run the other way; further: potency means the concentration at half of the fitted maximal effect; nearly all actives have a fitted effect of over 30% in size
Target sequence (P63096 whole entry, looked up): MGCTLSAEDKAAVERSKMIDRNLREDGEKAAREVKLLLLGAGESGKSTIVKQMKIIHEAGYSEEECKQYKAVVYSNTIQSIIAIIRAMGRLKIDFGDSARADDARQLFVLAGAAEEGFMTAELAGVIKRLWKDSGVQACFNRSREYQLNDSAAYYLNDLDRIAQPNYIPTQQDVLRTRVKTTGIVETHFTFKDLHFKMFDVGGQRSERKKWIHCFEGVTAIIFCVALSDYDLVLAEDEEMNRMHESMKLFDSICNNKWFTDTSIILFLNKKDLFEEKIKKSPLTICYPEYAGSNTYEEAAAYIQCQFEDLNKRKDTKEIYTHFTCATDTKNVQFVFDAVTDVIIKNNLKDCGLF
NPSR antag = neuropeptide S receptor (human) antagonism, cAMP; CHO-NPSR cells, cAMP TR-FRET, antagonist mode; hit rate 1% among 220,000; Potency, µM (highest dose often 38.3 µM), without a hit: at the top dose activity change, negative = inhibition, actives largely listed as inhibitors; Q6W5P4; active means well fitted curve in the direction sought with a large enough effect; inconclusive means small, poorly fitted or top-dose-only effect, or another doubt; inactive means no such curve, though single readings can be large; an effect the other way counts as inactive or inconclusive; further: potency means the concentration at half of the fitted maximal effect; nearly all actives have a fitted effect of over 50% in size
Target sequence (Q6W5P4 whole entry, looked up): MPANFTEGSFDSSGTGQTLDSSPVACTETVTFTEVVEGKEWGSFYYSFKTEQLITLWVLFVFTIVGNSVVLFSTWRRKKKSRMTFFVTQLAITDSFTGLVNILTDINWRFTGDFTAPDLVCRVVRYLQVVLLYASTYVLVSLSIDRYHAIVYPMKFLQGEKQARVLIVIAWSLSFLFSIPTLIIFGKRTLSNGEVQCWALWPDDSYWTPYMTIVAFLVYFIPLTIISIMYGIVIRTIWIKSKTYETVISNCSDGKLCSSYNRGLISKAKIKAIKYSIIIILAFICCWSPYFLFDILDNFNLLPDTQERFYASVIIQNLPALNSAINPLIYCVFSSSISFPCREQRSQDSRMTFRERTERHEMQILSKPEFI
Sfp inh = blocks B. subtilis Sfp PPTase activity; Q9F4F7; Biochemical Sfp PPTase activity, qHTS; Potency, µM, for inactives: largest response in the series, negative = inhibition, actives largely listed as inhibitors; hit rate 3.5% among 310,000; AID 1490; active means well fitted curve in the direction sought with a large enough effect; inconclusive means small, poorly fitted or top-dose-only effect, or another doubt; inactive means no such curve, though single readings can be large; an effect the other way counts as inactive or inconclusive;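 further: the enzyme is Sfp with the accession as filed and its product quenches rhodamine fluorescence; potency means the concentration at half of the fitted maximal effect; 0% = enzyme reaction without inhibitor and -100% = no enzyme wells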
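With Hepes-Na pH 7.6 buffer containing 10 mM MgCl2, Sfp (15 nM) modified BHQ-2-YbbR (12.5 uM) using rhodamine-CoA (5 uM). Two reads 30 minutes apart at 525/598 nm yielded each well's rate.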
JMJD2E inh = blocks human JMJD2E demethylase activity. B2RXH2. JMJD2E catalytic domain, FDH-coupled NADH fluorescence (FDH is formaldehyde dehydrogenase). Potency, µM (doses to about 57.1 µM), without a hit: at the top dose activity change, negative = inhibition, usual class: inhibitors. hit rate 1.6% among 230,000. AID 2147;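 further: potency means the concentration at half of the fitted maximal effect; 0% = wells with enzyme and -100% = buffer wells without enzyme; nearly all actives have a fitted effect of over 50% in size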
* = called active by the depositor; u = inconclusive; x = no result shown; [ ] = dose if it differs, or a comment. Unless noted, the call rests on the fitted dose curve; in most records, active means well fitted inhibition curve with a large enough effect (not every such curve was filed as active); inconclusive means small, poorly fitted or top-dose-only effect, or another doubt; inactive means no such curve, though single readings can be large or run the other way. Unless noted, on the % scale 0 is the no-effect control and ±100 the full control effect.

SMILES	FBPA coupling cs	ALDH1A1 block	RGS12 GoLoco inh	NPSR antag	Sfp inh	JMJD2E inh
CC(C)(C=O)C1=CC(=O)c2ccccc2C1=O	-63*	1.6µM*	-13%	u	6.3µM*	4%
CCOC(=O)Cn1nnnc1C(CC)N(Cc1cc2ccc(C)cc2[nH]c1=O)C1CCCC1 (stereo not given)	1	20µM*	10%	-22%[46.1 µM]	3%	u
COc1ccc(-c2csc(Nc3cc(C)ccn3)n2)cc1C	2	x	x	x	-5%	x
O=[N+]([O-])c1cccc(NC2=NCCC2)c1	-1	12%	-13%	10%	20%	6%
O=C(CSc1c(Cl)cccc1Cl)NC1CCCc2ccccc21 (stereo not given)	4	9%	6%	3%	-14%	3%
O=C(Cn1ncc2c([nH]c3ccccc32)c1=O)N1CCc2ccccc2C1	-1	x	x	x	21%	x
COc1ccc(/C=N/Nc2nnc(Cc3ccc(OC)c(OC)c3)c(=O)[nH]2)cc1	3	13%	9%	8%	-13%	23%
CCSCc1nnc(SCC(=O)Nc2cccc(SC)c2)n1C	1	20µM*	-6%	33%[46.1 µM]	-8%	0%
COc1ccc(N2C(C)=CS/C2=C(/C#N)c2nnc(N3CCOCC3)n2-c2ccccc2)cc1	1	22µM*	11%	-10%[46.1 µM]	14%	6%
COc1ccc(C(=O)NNC(=O)CSc2nnc(C3CC3)n2C)cc1	0	x	x	x	0%	x
CCn1c(SCC(=O)Nc2ccccc2C(=O)OC)nnc1-c1ccc(N)cc1	1	3%	6%	-12%[46.1 µM]	7%	2%
O=C(O)C1Nc2c(C(=O)N3CCOCC3)cccc2C2C=CCC12 (stereo not given)	-34*	u	-26%	-6%[46.1 µM]	7.1µM*	u
Brc1ccc(-c2ccc(/C=N/Nc3nc4ccccc4[nH]3)o2)cc1	6	u	2%	u	4%	5%
Cc1cc[n+](-c2[nH]c(=O)sc2/C=N/N=C(\[O-])c2ccccc2)cc1C	-1	22µM*	4%	-18%	-17%	-22%
COc1cc(/C=C/C(=O)Nc2ccc(C)cc2)cc(OC)c1OC	0	1%	3%	-1%	-2%	-1%
Cc1ccc(-c2cc(C(=O)Nc3cccnc3)c3ccccc3n2)o1	-1	u	-1%	1%[46.1 µM]	u	u
COc1ccccc1CN(Cc1cc2cc(C)cc(C)c2[nH]c1=O)Cc1nnnn1CC1CCCO1 (stereo not given)	-1	u	1%	-14%[46.1 µM]	-3%	-10%
Cc1cc(C)nc(NC(=S)NC(=O)c2ccccc2)n1	1	x	x	x	10%	x
CCn1c(=O)cc(SCC(=O)N2CCCCC2)c2ccccc21	3	20µM*	5%	-23%[46.1 µM]	8%	u
Cc1ccc(C=Nc2ccccc2C(N)=O)o1	-10	u	0%	11%	-50%	2%
COc1cc(C(=O)CCN2CCC(c3ccccc3)C2)cc(OC)c1OC (stereo not given)	0	0.04µM*	-5%	-6%	-17%	2%
O=C(O)C1CC=CCC1C(=O)Nc1ccc(S(=O)(=O)N2CCCc3ccccc32)cc1 (stereo not given)	13	22µM*	-2%	-12%[46.1 µM]	6%	-3%
O=C1Nc2cc(C(=O)NCCN3CCCCCC3)ccc2S/C1=C\c1ccccc1	x	x	x	x	40µM*	x
COc1ccc([C@@H]2[C@H]3C(=O)N(c4cccc(C(F)(F)F)c4)C(=O)[C@H]3ON2C)cc1	1	14µM*	7%	-4%[46.1 µM]	-9%	1%
Cc1ccccc1C(=O)NNC(=S)NC(=O)c1ccccc1	4	14µM*	-1%	-11%	-35%	-8%
SMILES	FBPA coupling cs	ALDH1A1 block	RGS12 GoLoco inh	NPSR antag	Sfp inh	JMJD2E inh
COc1cc(N)c(Cc2nccc3cc(OC)c(OC)cc23)cc1OC	-31*	-2%	14%	22%	-22%	-29%
O=C(NCC1CCCO1)c1sc2cc(Cl)ccc2c1Cl (stereo not given)	4	u	12%	3%	-3%	-5%
N[C@H](C(=O)O)[C@@H]1[C@@H](C(=O)O)C1(F)F	3	8%	-2%	x	89µM*	16µM*
O=C(CCS(=O)(=O)c1cccc2nonc12)N1CCOCC1	2	u	1%	-1%[46.1 µM]	5%	-1%
O=C(CSc1nnc(-c2cccnc2)n1Cc1ccco1)c1ccccc1	-1	u	5%	13%[46.1 µM]	-23%	3%
O=C(NNc1ccc(Cl)cc1)c1sccc1Cl	-1	8.9µM*	3%	14%	-11%	-23%
CCCNS(=O)(=O)c1ccc(CCC(=O)Nc2ccc3c(c2)OCO3)cc1	0	u	1%	-15%[46.1 µM]	3%	2%
Nc1nc2ccc([N+](=O)[O-])cc2s1	x	u	5%	x	x	x
Cc1cccnc1NC(=S)Nc1ncccc1C	-1	-1%	7%	-8%	-21%	u
COC(=O)c1cc(CSc2nnc(NC3CCCCC3)s2)oc1C	1	u	11%	2%[46.1 µM]	32µM*	6%
NS(=O)(=O)c1ccc(-c2ccc(/C=N/Nc3ccc(C(=O)O)cc3)o2)cc1	-7	x	-1%	-10%	50µM*	u
CCn1c(=O)cc(OCC(=O)NCc2ccco2)c2ccccc21	1	u	2%	-15%[46.1 µM]	-1%	0%
N#C/C(=C(/O)COc1ccc(Br)cc1)c1nnc2n1CCCCC2	3	-5%	9%	-6%	6%	-28%
C=CCN1C(c2ccc(OCC)cc2)=CS/C1=C(\C#N)c1nnc2n1CCCCC2	4	14µM*	19%	u	u	-3%
O=C(NCc1n[nH]c(=S)n1-c1ccc(Cl)c(Cl)c1)c1ccc(S(=O)(=O)N2CCOCC2)cc1	1	u	-6%	7%	-20%	-7%
Cc1ccc(N2CC(C(=O)Nc3ncc([N+](=O)[O-])s3)CC2=O)cc1 (stereo not given)	5	x	x	x	-9%	x
Cc1ccccc1C(=O)Oc1ccc(Br)cc1C(=S)N1CCCC1	x	-14%	2%	u	-1%	-6%
Cc1ccc(NC(=O)CN2C(=O)N/C(=C\c3cccn3-c3cccc(C(=O)O)c3)C2=O)cc1	0	-4%	10%	-5%	40µM*	-17%
CCc1c(C)sc(NC(=O)OC)c1C(N)=O	1	-1%	14%	-1%[46.1 µM]	0%	0%
O=c1/c(=C/c2ccco2)sc2n1CN(c1cccc(Br)c1)CN=2	0	u	73%	u	2%	u
Cc1nn(-c2ccccc2)c(N)c1C1(O)C(=O)Nc2ccccc21 (stereo not given)	1	8%	-2%	-4%	20%	6%
CN1CCc2c(sc3c2C(=O)NC(c2ccccc2)N3)C1 (stereo not given)	-22	u	25%	-10%	56µM*	u
O=C(O/N=C1\CCS(=O)(=O)c2sccc21)c1ccccc1	2	13µM*	1%	-7%[46.1 µM]	8%	6%
CCn1c(SCc2ccccc2)nnc1C1CCN(S(=O)(=O)c2ccc(OC)cc2)CC1	-1	5µM*	4%	u	6%	5%
